Assay results as given in PubChem BioAssay (Tox21).
Inconclusive results are not listed. A call without a number means that no potency is given here. Values without a mark were called inactive. Active and inactive are the calls of the source. Calls come from the whole dose curve; as a rule, active = well fitted inhibition curve with a large enough effect in the repeat runs; inconclusive = weak or mixed curves; inactive = no such curve, though single readings can be large or run the other way.

target: Cytochrome P450 3A4 (Homo sapiens) (UniProt P08684); test: Cytochrome P450 Family 3 Subfamily A Member 4 (CYP3A4) small molecule antagonists: luciferase reporter qHTS assay (AID 1671201); settings: P450-Glo CYP3A4 enzyme, luciferin luminescence, 1 h; series mostly up to 115 µM; note: nearly all actives have a fitted effect of over 50% in size
Sequence (P08684 whole entry, looked up): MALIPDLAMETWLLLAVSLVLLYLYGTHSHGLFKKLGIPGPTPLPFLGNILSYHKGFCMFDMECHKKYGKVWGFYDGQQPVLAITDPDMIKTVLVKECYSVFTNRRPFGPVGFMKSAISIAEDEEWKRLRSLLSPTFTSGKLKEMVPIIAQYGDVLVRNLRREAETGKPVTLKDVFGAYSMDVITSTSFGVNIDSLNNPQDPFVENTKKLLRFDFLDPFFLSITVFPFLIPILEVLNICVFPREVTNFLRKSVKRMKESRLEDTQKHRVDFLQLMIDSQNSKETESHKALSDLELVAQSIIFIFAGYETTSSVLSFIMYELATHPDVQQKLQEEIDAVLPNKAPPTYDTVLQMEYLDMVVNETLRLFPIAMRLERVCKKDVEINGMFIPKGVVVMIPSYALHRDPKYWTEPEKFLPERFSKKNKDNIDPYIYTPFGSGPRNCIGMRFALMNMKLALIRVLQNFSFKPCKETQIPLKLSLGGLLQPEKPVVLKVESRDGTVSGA
Text: National Center for Advancing Translational Sciences [NCATS]
U.S. Environmental Protection Agency [EPA]
National Institutes of Environmental Health Sciences [NIEHS]
National Toxicology Program [NTP]
U.S. Food and Drug Administration [FDA]
Cytochrome P450 (CYP) enzymes are membrane-bound hemeproteins that play a key role in metabolism of drugs and xenobiotics. Evaluation of the effect of chemicals on CYP isozymes is useful to minimize the adverse drug reactions and toxicities in drug development process. Tox21 chemicals were tested for their effect on CYP enzyme activities by using P450-Glo (TM) screening systems (Promega Corporation, Madison, WI). These systems provide a luminescent method containing proluciferin substrates and are converted to luciferin products by CYP isozymes. The luciferin products formed are detected with a luciferin detection reagent, and the amount of light produced is proportional to CYP activity. P450-Glo (TM) CYP3A4 screening system (Catalog. No. V9910) was used to detect the compounds that interfere in CYP3A4 activity. The positive control compound used for CYP3A4 assay is ketoconazole (Sigma-Aldrich, St. Louis, MO).
Tox21 Assay Protocol Summary:
Two ul of enzyme-substrate mix was dispensed into medium binding white/solid 1536-well plates (Greiner Bio-One North America Inc., Monroe, NC) using a BioRaptr Flying Reagent Dispenser (FRD, Beckman Coulter, Brea, CA). Compounds dissolved in DMSO and positive control (ketoconazole) were transferred to the assay plates at 23 nl using a Pintool station (Wako, San Diego, CA). The assay plates were incubated at room temperature for 10 min. Then 2 ul of NADPH regeneration solution was added to each well of the assay plates using an FRD and incubated at room temperature for 1 h. The reaction was stopped by adding 4 ul of detection reagent using an FRD and after 20 min incubation at room temperature the luminescence signal was measured using a ViewLux plate reader (Perkin Elmer, Shelton, CT). Data were expressed as relative luminescence units.
Potency is the fitted concentration of half-maximal effect.

Row | SMILES | Potency | activity change, negative = inhibition
1 | CN(C)CCc1ccc(O)cc1 | inactive | 
2 | C[N+](=O)[O-] | inactive | 
3 | CCCCOC(=O)[C@@H](C)Oc1ccc(Oc2ccc(C#N)cc2F)cc1 | inactive | 
4 | O=S(=O)(O)C(F)(F)C(F)(F)C(F)(F)C(F)(F)C(F)(F)C(F)(F)F | inactive | 
5 | CC(C1CC1)C(O)(Cn1cncn1)c1ccc(Cl)cc1 (stereo not given) | 0.888 µM (active) | 
6 | N#CC(Cl)(Cl)Cl | inactive | 
7 | O=NN1CCN(N=O)CC1 | inactive | 
8 | CC(CCc1ccccc1)NC(C)C(O)c1ccc(O)cc1 (stereo not given) | inactive | 
9 | O=C1c2ccccc2C(=O)c2ccccc21 |  | 15.9% [at 23.6 µM]
10 | O=C1OC(c2ccc(O)c(S(=O)(=O)O)c2)(c2ccc(O)c(S(=O)(=O)O)c2)c2c(Br)c(Br)c(Br)c(Br)c21 | inactive | 
11 | CC(C(O)c1ccccc1)N(C)C/C=C/c1ccccc1 (stereo not given) | inactive | 
12 | C=CC1CC=CCC1 (stereo not given) | inactive | 
13 | CCOP(=S)(OCC)Oc1ncn(-c2ccccc2)n1 | 2.52 µM (active) | 
14 | OC(c1ccc(F)cc1)(c1cncnc1)c1ccccc1Cl (stereo not given) | 0.356 µM (active) | 
15 | O=C(CCCN1CCC(n2c(=O)[nH]c3ccccc32)CC1)c1ccc(F)cc1 | inactive | 
16 | CCSC(=O)N(CC)C1CCCCC1 | inactive | 
17 | COC(=O)C(C)Oc1ccc(Oc2ccc(Cl)cc2Cl)cc1 (stereo not given) | inactive | 
18 | O=C(CCN1CC1)OCC(CO)(COC(=O)CCN1CC1)COC(=O)CCN1CC1 | inactive | 
19 | CCOP(=S)(OCC)SCSP(=S)(OCC)OCC | 1.26 µM (active) | 
20 | Cc1cc(C)nc(Nc2ccccc2)n1 | inactive | 

Row | SMILES | Potency | activity change, negative = inhibition
21 | CCCCC(=O)Cl | inactive | 
22 | CCCCCCI | inactive | 
23 | BrCCCCCCBr | inactive | 
24 | CSc1nc(N=[N+]=[N-])nc(NC(C)C)n1 | inactive | 
25 | N#CC(O)c1ccccc1 (stereo not given) | inactive | 
26 | Cc1cc(C)c(C(=O)P(=O)(C(=O)c2c(C)cc(C)cc2C)c2ccccc2)c(C)c1 | 25.2 µM (active) | 
27 | ClCC(Cl)Cl | inactive | 
28 | Cc1ccccc1CO[C@@H]1C[C@@]2(C(C)C)CC[C@]1(C)O2 | 3.99 µM (active) | 
29 | CCC1(c2ccccc2)C(=O)NC(=O)NC1=O | inactive | 
30 | CC(C)COP(=O)(OCC(C)C)OCC(C)C | inactive | 
31 | CC(C)CC#N | inactive | 
32 | CC(=O)Nc1cc([As](=O)(O)O)ccc1O | inactive | 
33 | O=C1CN=C(c2ccccc2)c2cc([N+](=O)[O-])ccc2N1 | inactive | 
34 | CCCCc1ccc(O)cc1 | inactive | 
35 | CCOC(=O)NC(=S)Nc1ccccc1NC(=S)NC(=O)OCC | 25.2 µM (active) | 
36 | COP(=S)(OC)Oc1c(Cl)cc(C)cc1Cl | 5.03 µM (active) | 
37 | ClC(Cl)C(Cl)Cl | inactive | 
38 | CN1CCN(C(=O)O[C@H]2c3nccnc3C(=O)N2c2ccc(Cl)cn2)CC1 | inactive | 
39 | O=C(Oc1ccc(Br)cc1)N1CCN2CCC1CC2 | inactive | 
40 | Clc1ccccc1N1CCNCC1 | inactive | 
